WRN inhibitor – qHTS for Inhibitors of WRN Helicase; Bifunctional 3'-5' exonuclease/ATP-dependent helicase WRN (Homo sapiens), Q14191; WRN helicase unwinding, fluorescent forked duplex, kinetic; Potency, µM (doses to about 114 µM), hits mostly inhibitors; 0.46% of 360,000 active; also: nearly all actives have a fitted effect of over 55% in size
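Kinetic red-fluorescence monitoring (525/598 nm) tracks WRN helicase activity after 100 nM fluorophore-quencher forked duplex and 2 mM ATP are added to 20 nM enzyme pretreated 15 min at room temperature with compound.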
POLI inh – qHTS for Inhibitors of Polymerase Iota | DNA polymerase iota (Homo sapiens), Q9UNA4 | Pol iota fluorescent replication assay, 10 min | Potency, µM (top dose mostly 115 µM), usual class: inhibitors | 1% of 390,000 active
Target sequence (Q9UNA4 whole entry, looked up): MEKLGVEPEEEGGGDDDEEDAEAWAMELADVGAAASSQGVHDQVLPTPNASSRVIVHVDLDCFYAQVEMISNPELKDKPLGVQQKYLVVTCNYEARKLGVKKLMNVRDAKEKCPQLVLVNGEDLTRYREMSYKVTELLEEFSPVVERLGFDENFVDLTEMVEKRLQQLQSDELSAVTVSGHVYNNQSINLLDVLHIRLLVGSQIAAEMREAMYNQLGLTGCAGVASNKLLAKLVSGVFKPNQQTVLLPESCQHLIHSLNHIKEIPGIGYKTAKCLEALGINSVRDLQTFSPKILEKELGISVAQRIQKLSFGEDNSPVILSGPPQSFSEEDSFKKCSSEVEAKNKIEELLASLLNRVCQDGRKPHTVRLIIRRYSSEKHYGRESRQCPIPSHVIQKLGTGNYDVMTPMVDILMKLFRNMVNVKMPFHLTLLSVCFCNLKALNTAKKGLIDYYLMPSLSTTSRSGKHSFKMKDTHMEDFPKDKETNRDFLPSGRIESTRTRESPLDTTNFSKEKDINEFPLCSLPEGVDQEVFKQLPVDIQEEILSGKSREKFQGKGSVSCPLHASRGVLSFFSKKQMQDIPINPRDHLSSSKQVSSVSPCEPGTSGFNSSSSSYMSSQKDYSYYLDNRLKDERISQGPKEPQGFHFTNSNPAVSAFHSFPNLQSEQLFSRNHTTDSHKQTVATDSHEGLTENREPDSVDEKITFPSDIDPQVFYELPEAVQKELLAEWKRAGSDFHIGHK
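Pol iota at 10 nM preincubated 15 min with compounds at room temperature; reaction started with fluorescent substrate, 50 nM final. Fluorescence read kinetically at 0 and 10 min; buffer-only wells as negative control.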
PI5P4K alpha inh – qHTS for Inhibitors of phosphatidylinositol 5-phosphate 4-kinase (PI5P4K); PI5P4Kalpha enzyme, ADP-Glo luminescence, 60 min; stronger effect = lower value; Phosphatidylinositol 5-phosphate 4-kinase type-2 alpha (Homo sapiens), P48426; max response, %; 1.2% of 330,000 active; active = max response of -50% or lower; inconclusive = between -30% and -50%; inactive = -30% or higher; also: value at the top dose of about 77 µM
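Quantitative HTS of the MLSMR library against PI5P4Kalpha with substrate. ATP added last at 5 microM final; room temperature, 60 minutes. Remaining ATP depleted, ADP converted and read as luminescence.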
POLK inh – qHTS for Inhibitors of Polymerase Kappa; Potency, µM (titrated, usually from 107 µM), most hits filed as inhibitors; purified Pol kappa, fluorescent DNA synthesis assay, 10 min; 0.53% of 400,000 active; AID 588579, 2011; DNA polymerase kappa (Homo sapiens), Q9UBT6
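Pol kappa 10 nM + cpd, 15 min RT; start w/ substrate 50 nM final; fluorescence kinetic read, 0 and 10 min. Neg ctrl: buffer, no enzyme.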
POLH inh – qHTS for Inhibitors of Polymerase Eta; Potency, µM (highest dose often 114 µM), actives largely listed as inhibitors; 1.2% of 390,000 active; recombinant Pol eta, fluorescent DNA replication assay; AID 588591, 2011
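Fluorescent replication assay: 50 nM final substrate added after a 15 min room-temperature compound preincubation with 10 nM enzyme. Signal taken at 0 min and again at 10 min.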
Pol beta inh – qHTS Assay for Inhibitors of DNA Polymerase Beta. 1.3% of 340,000 active. P06746. Pol beta primer extension/strand displacement, fluorescence kinetic. Potency, µM (series often up to 114 µM), usual class: inhibitors
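Pol beta (10 nM) and compounds were preincubated 15 min at room temperature, then 50 nM substrate (final) started primer extension/strand displacement. Reads were taken at 0 and 10 min; concentration-response data were fitted to a four-parameter Hill equation.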
Large screens that a line does not name were inactive; ! = not confirmed by another sample. Only some compounds are listed: those with a hit (about 2.8% of all), similar ones and a draw of the others. Unless noted, calls follow the shape of the dose curve; as a rule, active = well fitted curve in the direction sought with a large enough effect; inconclusive = small, poorly fitted or top-dose-only effect, or another doubt; inactive = no such curve, though single readings can be large; an effect the other way counts as inactive or inconclusive.

CCOCCCNC(=O)/C(C#N)=C/c1cc(OC)c(O)c([N+](=O)[O-])c1	PI5P4K alpha inh -64
Cc1ccc(Cc2nc3ccccc3nc2SCC(=O)NCc2ccccc2Cl)cc1	none (no result: WRN inhibitor, PI5P4K alpha inh)
COc1ccnc(Oc2ccc(C)cc2C)c1C#N	none (no result: PI5P4K alpha inh)
Cc1ccc(/C=C2\SC(=S)N(C(Cc3ccccc3)C(=O)O)C2=O)cc1 (stereo unspecified)	POLH inh 79µM, Pol beta inh 89µM
CCc1ccc(C=C2SC(=S)N(CCCC(=O)Nc3ccc(C(=O)O)cc3)C2=O)cc1	none (no result: POLI inh, POLK inh, POLH inh, Pol beta inh)
O=C(CSc1nnc(CCc2ccccc2)n1-c1ccc(Cl)cc1)c1ccccc1	PI5P4K alpha inh -50
Cc1noc(-c2ccc(N3CCCCC3C)c([N+](=O)[O-])c2)n1 (stereo unspecified)	Pol beta inh 39.8µM (no result: WRN inhibitor, PI5P4K alpha inh)
Cc1nn(C)c2c1c(-c1ccccc1)cc(=O)n2Cc1ccccc1C#N	none (no result: WRN inhibitor, PI5P4K alpha inh)
CC(C)NC(=O)c1cc(=O)n(C)c(=O)n1C	none
O=C1C=C(O)CC(c2ccc(Cl)cc2)C1 (stereo unspecified)	POLH inh inconclusive, Pol beta inh 50.1µM
COc1ccc(Cl)cc1NC(=O)CSc1nnc2[nH]c(=O)cc(-c3ccccc3)n12	POLH inh 89µM (no result: WRN inhibitor, PI5P4K alpha inh)
CCC1=NN2C(=N)/C(=C/c3ccc(OS(=O)(=O)c4ccccc4)cc3)C(=O)N=C2S1	PI5P4K alpha inh -63.3, POLH inh 44.7µM, Pol beta inh inconclusive
COc1ccc(/C=C2\SC(=Nc3ccccc3)NC2=O)cc1	none (no result: WRN inhibitor, POLI inh, PI5P4K alpha inh, POLK inh, POLH inh)
Cc1ccc(OCC(=O)Nc2ccc(O)c(-c3nc4ccccc4o3)c2)cc1	none
Cc1ccc(/C=C2/SC(=O)NC2=S)o1	WRN inhibitor 40µM, POLI inh 7.1µM, PI5P4K alpha inh -93, POLK inh 18µM, POLH inh 8.9µM, Pol beta inh 20µM
CCOc1ccc(N=C2NC(=O)S/C2=C\c2ccc(OC)cc2)cc1	POLI inh inconclusive, Pol beta inh 10µM (no result: PI5P4K alpha inh)
O=C(NCc1ccc(Cl)cc1)c1cnc(N2CCOCC2)c2ccccc12	none (no result: WRN inhibitor, PI5P4K alpha inh)
CCCCn1c(=O)c2[nH]c(C34CC5CC(CC3C5)C4)nc2n(CCCO)c1=O	none (no result: WRN inhibitor, POLI inh, PI5P4K alpha inh, POLH inh, Pol beta inh)
COc1cccc([C@@H]2Nc3ccc(C(=O)O)cc3[C@@H]3C=CC[C@@H]32)c1OC	none (no result: WRN inhibitor, PI5P4K alpha inh)
COc1cccc(/C=C2\SC(=S)N(C(C(=O)O)c3ccccc3)C2=O)c1OC (stereo unspecified)	POLI inh inconclusive
CC(N)(Cc1ccc(O)cc1)C(=O)O (stereo unspecified)	none (no result: WRN inhibitor, PI5P4K alpha inh)
CCC(CO)Oc1cc(NCc2ccccc2)c2ncn(C(C)C)c2c1 (stereo unspecified)	POLI inh 18µM (no result: Pol beta inh)
Cc1c(Br)cc(C(=O)NCc2ccco2)c(C)c1C	POLI inh inconclusive, PI5P4K alpha inh inconclusive, POLH inh inconclusive, Pol beta inh 22µM
COC(=O)CCC(=O)OC1(C)C(=O)C2=CN(CC(C)C)C(c3ccc(OC)cc3)=CC2=C(Br)C1=O (stereo unspecified)	none (no result: WRN inhibitor, POLI inh, PI5P4K alpha inh, POLK inh, POLH inh)
CC(C)N(Cc1ccccc1)C(=O)CCS(=O)(=O)c1cc2c(cc1Cl)NC(=O)CO2	none (no result: WRN inhibitor, PI5P4K alpha inh)
Cc1cc2c(OCC(CNC(C)(C)C)OC(=O)c3ccccc3)cccc2[nH]1 (stereo unspecified)	none (no result: WRN inhibitor, POLI inh, PI5P4K alpha inh, POLH inh, Pol beta inh)
COc1cc2ccccc2cc1C(=O)OCC(=O)Nc1ccc(Br)cc1	POLK inh 89µM (no result: WRN inhibitor, POLI inh, PI5P4K alpha inh, POLH inh, Pol beta inh)
CCCCOC(=O)c1ccc(NC(=O)c2cc3c(=O)n4cccc(C)c4nc3s2)cc1	none (no result: WRN inhibitor, PI5P4K alpha inh)
CN(C)S(=O)(=O)Oc1ccsc1C(=O)Nc1ccc(Cl)c(Cl)c1	POLH inh inconclusive
COc1ccc(C(=O)COC(=O)CNC(=O)C2CCCCC2)c(OC)c1	POLI inh inconclusive, PI5P4K alpha inh inconclusive, POLH inh inconclusive, Pol beta inh 22.4µM
O=C(COc1ccccc1)N/N=C/c1ccc([N+](=O)[O-])o1	POLI inh inconclusive, PI5P4K alpha inh -55, POLK inh inconclusive, POLH inh inconclusive
S=c1[nH]nc(-c2ccco2)n1-c1ccc(Br)cc1	WRN inhibitor inconclusive (no result: Pol beta inh)
COC(=O)C1=C(C)N(CCCC(=O)O)C(=O)NC1c1ccc(-c2ccccc2)cc1 (stereo unspecified)	PI5P4K alpha inh -74.7
COc1ccc(-c2nc(S(=O)(=O)c3ccc(Cl)cc3)c(N3CCCCCC3)o2)cc1	none (no result: WRN inhibitor, PI5P4K alpha inh, POLH inh)
O=C(COC(=O)c1ccc([N+](=O)[O-])o1)NCCc1ccccc1	POLI inh 44.7µM, POLH inh 79.4µM (no result: Pol beta inh)
Cc1cc(NC(=O)CCCC(=O)Nc2ccc(F)cc2)no1	none
CN(Cc1ccccc1C#N)S(=O)(=O)c1cccs1	none
O=c1oc2ccccc2c2c1C1O[C@](c3ccsc3)(Cc3ccccc31)O2	Pol beta inh 11µM (no result: WRN inhibitor, POLI inh, PI5P4K alpha inh, POLK inh, POLH inh)
Cc1cc2ccccc2c[n+]1C1CCCCC1	none (no result: WRN inhibitor, PI5P4K alpha inh, POLH inh, Pol beta inh)
O=C(O)c1ccc(S(=O)(=O)N(CCc2ccccc2)Cc2ccc(Cl)cc2)cc1	Pol beta inh 50µM
O=C(CS(=O)(=O)c1ccccc1)Nc1nccs1	none
CN1CCN(C2=C(NS(=O)(=O)c3ccccc3)C(=O)c3ccccc3C2=O)CC1	none
Cn1nc(C(F)(F)F)cc1-c1ccc(S(N)(=O)=O)s1	none
O=C1c2cccc3c([N+](=O)[O-])ccc(c23)C(=O)N1O	PI5P4K alpha inh inconclusive, POLH inh 2.8µM, Pol beta inh inconclusive
COc1ccc(C(=O)COC(=O)/C=C/c2ccccc2)c(OC)c1	POLI inh 35.5µM, PI5P4K alpha inh -60.6, POLK inh 44.7µM, POLH inh 39.8µM (no result: Pol beta inh)
C=CCNC(=O)/C(C#N)=C\c1cc(Cl)c(O)c(OCC)c1	POLI inh inconclusive, PI5P4K alpha inh -59
Cc1cc(NC(=O)CSCC(=O)N(c2ccc(F)cc2)C(C(=O)NC2CCCCC2)c2ccc(O)c(O)c2)no1 (stereo unspecified)	POLI inh inconclusive, POLH inh inconclusive, Pol beta inh 20µM
COc1ccc(Oc2ncc3nc(-c4ccccc4)c(=O)n(Cc4cccs4)c3n2)cc1	none (no result: WRN inhibitor, POLI inh, PI5P4K alpha inh, POLH inh, Pol beta inh)
CCCc1ccc(C(=O)NNC(=O)c2ccc(Br)cc2)cc1	POLI inh inconclusive, POLH inh inconclusive, Pol beta inh 44.7µM
C[c-]1[c-](C)[c-](C)[c-](C)[c-]1C.[Fe].c1cc2nccc(N3CCCC3)[c-]2c1 (stereo unspecified)	POLI inh 10µM!, PI5P4K alpha inh inconclusive, POLK inh inconclusive, POLH inh 20µM!, Pol beta inh 4.5µM!
COc1ccc2oc(-c3ccco3)cc(=O)c2c1	Pol beta inh 50µM
